The record followed here is PubChem BioAssay (NCI).

Where “and” joins values, the source holds several entries; their conditions need not be identical. Equal values may be shown once. About 83,000 compounds went through this panel and 20% of them were active in at least one assay; those are over-represented in the sample as a whole.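 Step 1: grow cells in 96-well plates. Step 2: add test compound at a single concentration. Step 3: incubate 48 h. Step 4: record percent growth.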 A number with no mark means an inactive call. Calls of active or inactive are those of the source. How the source made its calls: active means growth percent below 10; inactive means the rest.

The test system of this test is MDA-MB-468 breast. Description: NCI-60 one-dose screen, 48 h (100 = growth as untreated, 0 = no growth, -100 = all killed). The note with it: 10 µM unless noted.
Regarding `O=C1CN2CCC1CC2`, the growth was 104%.
The result for `CCC[CH2][Sn]1([CH2]CCC)[O]C(=O)c2cccc([N+](=O)[O-])c2C(=O)[O]1` reads -79.4% (active); that for `C#CC1(O)CCC(C(C)(C)C)CC1` (stereo not given), 122%; that for `Nc1nc(N)c(-c2ccc(Cl)c(Cl)c2)c(/C=C/c2ccc(S(=O)(=O)F)cc2)n1`, 103%.
To `CCOC(=O)C1(c2ccccc2)CCN(CC(=O)c2ccc(NC(C)=O)cc2)CC1` belongs 110%; to `CC1(C)N=C(N)N=C(N)N1c1ccc(CCC(=O)Nc2ccc(S(=O)(=O)F)cc2)cc1`, 46.3%; to `O=C(O)C(Br)CBr` (stereo not given), 94.8%.
The result for `CCCCCCCCOC(=O)CCN1CC1` reads 100%; that for `CC(C)OC(=S)[S-].[Au+].c1ccc([PH+](c2ccccc2)c2ccccc2)cc1`, -32.3% (active).
On to `C[S+]1C=Cc2ccccc2C1c1ccc(Cl)cc1` (stereo not given), for which the growth was -40.7% (active).
To `CO[C@@H](c1ccccc1Cl)[C@H](C)OC(N)=O` belongs 91.6%.
The result for `O=S(=O)(O)c1ccc(-c2ccc([As](=O)(O)O)cc2)cc1` reads 105%; that for `C/C=C\C(=O)O[C@@H]1CC2O[C@@H]3C=C(C)C(=O)C[C@]3(C)[C@]1(C)[C@]21CO1`, -29.7% (active).
The result for `CC(=O)O[C@H](C[C@H](C(C)C)N(C)C(=O)[C@@H](NC(=O)[C@H]1CCCCN1C)C(C)(C)C)c1nc(C(=O)N[C@@H](Cc2ccccc2)C[C@H](C)C(=O)O)cs1` reads 4.72% (active); that for `c1cnc2c(c1)ccc1ncccc12`, 109%.
Regarding `COc1cc(C)c(-c2ccc(OC)c(=O)cc2C)c(OC)c1OC`, the growth was 33.8% and 77.1%.
Turning to `C[C@@H]1O[C@@H](O[C@H]2CC[C@@]3(C)[C@H](CCC4[C@@H]3C(O)C[C@]3(C)[C@@H](c5ccc(=O)oc5)CC[C@]43O)C2)[C@H](O)[C@H](O)[C@H]1O` (stereo not given in full), the growth is -59.8% (active).
Take `C=CCc1ccc(OC(=O)Cc2ccccc2)c(OC)c1`: the growth is 100%.
With `CCCCCCCCCCCCCCCC[N+](C)(C)Cc1ccccc1`, the growth was -27.3% (active) and -40.6% (active).
The result for `O=C(NCCN1CC1)C(=O)NCCN1CC1` reads 81.3%.
The result for `CCCCCCCCCCCCOc1ccc(C(=O)Oc2ccc(CSP3(=O)OCC4OC(n5cnc6c(N)ncnc65)C(F)C4OP(=O)(O)OCC4OC(n5ccc(=O)[nH]c5=O)C(F)C4O3)cc2)cc1` (stereo not given) reads 108%; that for `COc1ccc(O)c(CNC(=O)CN2CCCC2=O)c1`, 108%.
The result for `CC(=O)O[C@H]1C(=O)[C@@]2(C)[C@H]([C@H](OC(=O)c3ccccc3)[C@]3(O)C[C@H](OC(=O)[C@H](OC(=O)OC[C@H]4COC(C)(C)O4)[C@@H](NC(=O)c4ccccc4)c4ccccc4)C(C)=C1C3(C)C)[C@]1(OC(C)=O)CO[C@@H]1C[C@@H]2O` reads -16.3% (active); that for `N/C(=N/N=C/c1ccncc1)N[N+](=O)[O-]`, 110%.
`CC1=C2C(=C[C@@](C)(COS(C)(=O)=O)[C@@H]2O)C(=O)[C@](C)(O)C12CC2`: the growth was -54.8% (active).
To `CCn1nccc1NC(=O)C(=O)c1cn(Cc2ccc(F)cc2)c2cccc(OC)c12` belongs 102%.
As to `CCOP(=O)(NC[C@H]1O[C@](O)(CO)[C@@H](O)[C@@H]1O)OCC`, the growth is 107%.
The result for `NC(=S)c1cn(C2OC(CO)C(O)C2O)c2ncnc(N)c12` (stereo not given) reads -43.2% (active).
The result for `O=C1C(N2CC2)=C(N2CC2)C(=O)C(N2CC2)=C1N1CC1` reads 0.964% (active); that for `O=C(CC1(O)C(=O)Nc2ccc(Br)cc21)c1ccc(C(=O)NCC2CCC3(CC2)OOC2(CCCCC2)OO3)cc1` (stereo not given), 48.7%.
For the molecule `Cc1cc(NC(=O)NCc2ccc(N3C(N)=NC(N)=NC3(C)C)cc2)ccc1S(=O)(=O)F`, the growth is 63.3%.
In the case of `Nc1ccc(S(=O)(=O)F)cc1`, the growth is 107%.
To `O=[N+]([O-])/C=C\c1ccc(Cl)c(Cl)c1` belongs 12.4%; to `O=C1C=C2C(=CCOC2O)O1` (stereo not given), -55.5% (active).
With `COc1cc2c(c(OC)c1OC)-c1ccc(O)cc1[C@@H](NC(C)=O)CC2`, the growth was -20.9% (active) and -7.5% (active).
To `CCCCCCCCC(CO)NCCc1ccccc1` (stereo not given) belongs 100%.
The result for `C=CC(O)CN1CC1CC` (stereo not given) reads 105%.
The result for `O=[N+]([O-])c1cc(I)cc([N+](=O)[O-])c1` reads 88.2%; that for `COc1cc(/C=C/[N+](=O)[O-])cc(OC)c1`, -61.2% (active); that for `CCn1c2ccccc2c2cc(C(=O)c3cccc4c3CCCN4)ccc21`, 96.4%.
